Bioassay records (PubChem BioAssay)
dFosB activator = activators of delta FosB homodimer, primary screen, biochemical, fluorescence polarization, TAMRA-CDK5 oligo, single point | activation, % at 25 µM | purified delta FosB; percent of positive-control signal above neutral wells | 340,000 tested, 0.99% active | Protein FosB (Mus musculus), P13346;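 active = mean activation above about 17%, with every replicate also reaching it, limit read from the data, passing the limit was not always enough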
Target sequence (P13346 whole entry, looked up): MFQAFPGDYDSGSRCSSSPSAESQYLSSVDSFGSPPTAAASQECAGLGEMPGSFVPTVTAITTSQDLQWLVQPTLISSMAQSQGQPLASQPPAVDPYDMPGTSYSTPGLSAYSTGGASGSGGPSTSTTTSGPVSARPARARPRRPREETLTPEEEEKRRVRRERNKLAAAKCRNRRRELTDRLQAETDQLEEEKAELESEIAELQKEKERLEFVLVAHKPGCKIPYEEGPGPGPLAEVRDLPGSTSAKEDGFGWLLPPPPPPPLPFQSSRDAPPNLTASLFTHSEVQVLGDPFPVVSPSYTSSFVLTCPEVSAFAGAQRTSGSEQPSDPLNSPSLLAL
UBC13 polyUb = UBC13 polyubiquitin chain formation inhibitors, primary screen, biochemical, TR-FRET, uHTS; 330,000 tested, 0.47% active; Ubiquitin-conjugating enzyme E2 N (Homo sapiens), P61088; inhibition, % at 20 µM; in the data active = inhibition above about 45%, passing the limit was not always enough
Target sequence (P61088 whole entry, looked up): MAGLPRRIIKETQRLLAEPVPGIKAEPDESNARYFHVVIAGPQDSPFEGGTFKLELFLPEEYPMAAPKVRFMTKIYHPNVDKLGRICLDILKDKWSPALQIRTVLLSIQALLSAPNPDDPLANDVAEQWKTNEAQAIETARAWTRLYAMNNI
GRIN3A LBD mod = binders of NR3A ligand-binding domain, primary screen, biophysical, differential scanning fluorimetry, uHTS. 340,000 tested, 2.5% active. NR3A LBD differential scanning fluorimetry, Tm shift; 0% = protein alone, 100% = glycine-bound protein. Glutamate receptor ionotropic, NMDA 3A (GRIN3A) ligand-binding domain. Tm shift relative to glycine control, % at 25 µM;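 active = melting temperature shift of at least 10% of the positive control shift, at one fixed dose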
CR mimetic SO = reduction of superoxide in aged yeast, primary screen, HTS; S. cerevisiae aged cells, superoxide DHE fluorescence; stronger effect = lower value; superoxide response (% of plate mean), % at 10 µM; 330,000 tested, 0.18% active; AID 2690, 2010;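 active = superoxide response under a set limit, about three screen SD below normal, cut at about 65% in these data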;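 also: yeast aged for seven days with compound at 30 °C before DHE staining; 100% = average MFI of all compound-treated wells on the plate with controls excluded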
NALP1 yeast inh = NALP1 inflammasome inhibitors in reconstituted yeast, colorimetric, S. cerevisiae, triplicate retest | S. cerevisiae NALP1/ASC/caspase-1 growth, X-gal OD620, 72 h | inhibition, % at 10 µM | 280,000 tested, 0.61% active | AID 2071, 2009; in the data active = inhibition mostly above about 24%, no sharp cut-off; inactive = mostly below about 32%
Casp3 UBC13 ctr = CASP3 inhibitor validation, counterassay for project on UBE2N polyubiquitination blockers, biochemical, one dose | inhibition, % at 20 µM | shares compounds with UBC13 polyUb | 1,400 tested, 4% active | Recombinant caspase-3, Caspase-Glo 3/7 luminescence, 60 min;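 active = mean inhibition across replicates above about 26%, limit read from the data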;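 also: plate controls were DMSO with caspase-3 for no effect and DMSO wells lacking enzyme for full effect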
UBC13 confirm = UBC13 polyubiquitination inhibitors, single-point retest, confirmation, biochemical, TR-FRET, single concentration. inhibition, % at 10 µM. shares compounds with UBC13 polyUb. 1,400 tested, 68% active; in the data active = inhibition above about 45%
Starred values were filed as active, the others as inactive; ? = inconclusive; . = no result shown. This is a sample that favours compounds with a hit; in the whole collection about 4.3% have one here.

SMILES	dFosB activator	UBC13 polyUb	GRIN3A LBD mod	CR mimetic SO	NALP1 yeast inh	Casp3 UBC13 ctr	UBC13 confirm
C=C[C@](C)(CC[C@@]1(C)C(C)CC(OC2OC(C)C(OC3OC(COC(C)=O)C(O)C(O)C3O)C(O)C2O)[C@@]2(C)C(C)=CCCC12)OC1OC(C)C(O[C@@H]2O[C@@H](C)C(O)C(O)[C@H]2O)C(O)C1O (some centres not stated)	4	54*	1	104	.	2	58*
CCN(CC)CC(O)c1ccc2ccc3ccc(O)cc3c2c1 (configuration not stated)	4	.	4	.	.	.	.
CC(=O)Nc1ccc(NC(=O)CSc2ncc(C(=O)Nc3ccc(F)cc3)c(=O)n2C)cc1	-7	71*	2	100	.	98*	62*
Cc1c(NC(=O)CCCCCN2C(=O)c3ccccc3C2=O)c(=O)n(-c2ccccc2)n1C	-2	106*	-1	96	15	0	110*
CCOC(=O)CN(C(=O)COc1ccc2c(C)cc(=O)oc2c1)c1ccc(OCC)cc1	-11	-9	2	93	17	.	.
CCOC(=O)N1CCN(CC(=O)c2ccc3c(c2)CCN3C(C)=O)CC1	0	-6	2	118	-19	.	.
CCCCCCCNC(=O)C1(CC2CC(c3ccc(Cl)cc3)=NO2)CCNCC1 (configuration not stated)	3	83*	-5	110	10	0	80*
Cc1cc(C(=O)OCC(=O)NC2(C#N)CCCCC2)c(C)o1	6	2	0	84	.	.	.
COc1ccc(/C=C/C(=O)OCC(=O)NC(C)CCc2ccccc2)cc1OC (configuration not stated)	-8	15	4	82	.	.	.
CC(=O)Nc1cccc(NC(=O)CSc2ncc(C(=O)Nc3ccccc3)c(=O)n2C)c1	-2	82*	-4	111	.	95*	86*
NS(=O)(=O)c1ccc(CCNC(=O)c2cc(-c3ccco3)nc3ccccc23)cc1	-10	51*	1	103	.	3	34
COc1ccc(C2c3ccc4ccccc4c3Oc3ncn(CCCN(C)C)c(=N)c32)cc1 (configuration not stated)	-5	61*	-3	114	10	-4	48*
NNC(=O)c1nc(-c2ccccc2)cc(-c2ccccc2)n1	-25	6	3	99	1	.	.
COc1cc2nc(N3CCNCC3)nc(N)c2cc1OC	-74	107*	5	87	9	-1	118*
Cc1sc2nc[nH]c(=O)c2c1-c1ccc(Cl)cc1	-7	-8	-3	97	16	.	.
O=C(O)c1ccccc1CSc1nc2ccccc2n1Cc1ccccc1C(=O)O	3	4	-1	106	13	.	.
CC(=O)N1CCN(C(=O)c2ccc(S(=O)(=O)Nc3cccc(C(F)(F)F)c3)cc2)CC1	-15	0	.	99	.	.	.
O=C(COc1ccc(Nc2ccccc2)cc1)Nc1ccncc1	-3	-8	5	98	.	.	.
COc1ccc(CNC(=O)C2CCN(C(=O)[C@@H]3Cc4ccccc4CN3)CC2)cc1	-8	0	-3	84	25	.	.
COc1ccc(/C=N/NC(=O)CSCc2ccc([N+](=O)[O-])cc2)cc1OC	-2	79*	-1	111	20	1	71*
CCc1cccc2c(C(=O)C(NC(C)CC)c3ccccc3)c[nH]c12 (configuration not stated)	1	79*	-2	96	-4	1	101*
COc1cc2c(-c3ccc4[nH]ccc4c3)c(-c3ccc(C#N)cc3)oc(=O)c2cc1OC	6	24	-8	107	.	.	.
Cn1c(CCN2CCN(c3ccccn3)CC2)nc2cc(NC(=O)COc3ccccc3)ccc21	-3	1	-2	96	12	.	.
CN(C)CCCN(C(=O)c1ccc(S(=O)(=O)N(C)Cc2ccccc2)cc1)c1nc2cc3c(cc2s1)OCO3	?	90*	-13	99	21	0	108*
Cc1ccc(S(=O)(=O)n2cc(C=O)c3ccccc32)cc1	-3	83*	0	104	-13	5	85*
SMILES	dFosB activator	UBC13 polyUb	GRIN3A LBD mod	CR mimetic SO	NALP1 yeast inh	Casp3 UBC13 ctr	UBC13 confirm
Cc1ccc(N/C=C/C(=O)c2sc(-c3ccccc3)nc2C)cc1	-8	-15	-1	115	-2	.	.
O=C(NC1CCCCC1)C1(S(=O)(=O)c2ccc(Cl)cc2)CC1	-6	2	-1	94	6	.	.
Cc1ccsc1-c1nc(C(N)=O)c2[nH]c(=O)n(-c3ccc(Cl)cc3)c2n1	-1	-28	1	98	31	.	.
CCC(C)[C@H](NC(=O)[C@H](Cc1ccccc1)n1c(=O)[nH]c2ccccc2c1=O)C(=O)N1CCC[C@@H]1C(=O)O (some centres not stated)	-6	-9	0	92	7	.	.
CCC(C)[C@H]1CNCCN1CCc1cc(C(F)(F)F)cc(C(F)(F)F)c1 (some centres not stated)	-2	60*	1	111	.	-6	30
Cc1ccc(C)c(NC(=O)COC(=O)c2cc3ccccc3oc2=O)c1	4	-5	1	106	.	.	.
COC(=O)C1=C(C)N(CC2CC2)C(=NCc2cccc(Cl)c2)N[C@H]1c1ccccc1	-3	54*	2	94	1	-2	31
CCn1c(=O)cc(SCC(=O)N2CCN(C3CCCCC3)CC2)c2ccccc21	-7	79*	-3	99	46	-2	?
COc1ccc2nc(C)cc(N/N=C/c3ccccc3)c2c1	-55	53*	-4	86	.	6	49*
O=C(CCc1ccccc1)NNC(=O)COc1ccccc1Cl	-1	-5	3	108	9	.	.
CCc1nnc(NS(=O)(=O)c2ccc(NC(=O)c3cc(Cl)ccc3[N+](=O)[O-])cc2)s1	-1	-8	-10	101	-1	.	.
O=C(CSc1nc2ccccc2c(=O)n1CC1CCCO1)NCC1CCCO1 (configuration not stated)	0	0	-3	92	-6	.	.
C[C@H](NC(=O)c1ccccc1Cl)C(=O)OCc1cn2cc(Cl)ccc2n1	3	106*	0	106	.	6	4
Cc1ccc(C(=O)NC(C)c2ccc(-n3ccnc3)cc2)cc1S(=O)(=O)N1CCOCC1 (configuration not stated)	5	73*	-2	103	.	-1	102*
CC(=O)Nc1cccc(NC(=O)CSc2ncc(C(=O)Nc3ccc(F)cc3)c(=O)n2C)c1	6	51*	18*	97	.	97*	38
NC1=NC[C@H](CC2CCCCC2)N1CCc1cc(C(F)(F)F)cc(C(F)(F)F)c1	0	97*	-1	100	.	-1	98*
CC(C)CCNC(=O)c1cn(CC(C)C)c(=O)c2c1c1ccccc1n2C	-7	4	0	101	3	.	.
